# Screen size: about 53,000 sequences; about 3,700 (7%) were called active. This is one part of a sample in which actives are shown more often than they occur.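 Rule for the calls: active = gene knockdowns whose robust z-score for IL-1 alpha signal is at least 2 or at most -2, so actives lie on both sides; inactive = the rest.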
# Assay: Components of the Cytosolic LPS Sensing Pathway: Gene Identification via Genome-wide siRNA Screen;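 note: robust z of the log signal after scaling to non-targeting control siRNA wells of the plate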
# Details: RAW264.7 macrophages, IL-1a HTRF, actives lie on both sides, screened at 100 nM (by protocol), cells primed 5 h with Pam3CSK4 first
# How it was run: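 IL-1a HTRF of supernatants after 24 hour LipidA transfection of Pam3CSK4-primed (5 hours) RAW264.7 cells, 48h post-siRNA transfection (100 nM). Scores: percent of plate negative-control median, then log-based robust z-score.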
row,Sequence,z-score
1,CGAGCACACUUUUGAAGAATT against Gm5089,1.33 (inactive)
2,GGUGUCAGCGAAAAGCAGUTT against Ring1,-2.2 (active)
3,GGGUUAAUGCAGCUCACGUTT against Lrrtm1,0.425 (inactive)
4,GGUCUGUGAGGAACAAAAGTT against Ccnd2,-2.26 (active)
5,GGGUGAUCUGUAGUAUUUUTT against Olfr574,-0.879 (inactive)
6,GGAACCACUGCUUUCAAAATT against Cd36,0.83 (inactive)
7,GCAGGUACUAUUUGUGACGTT against Olfr30,1.07 (inactive)
8,GAACCAGACUAAGAACUGUTT against Cox6b1,5.31 (active)
9,CCAAAGGUGACCACAGAUUTT against Zfp444,1.13 (inactive)
10,CCGGAGCACCAUUAAGGUUTT against Nudt11,4.75 (active)
11,GGUUUUCUCGCUCAGACCATT against Wt1,0.352 (inactive)
12,GGAAGUCUGUCCAAAGCAUTT against Olfr190,0.248 (inactive)
13,GGAGGUCCCUUCUUCAGCUTT against Zfp410,-1.19 (inactive)
14,CCUUGUUUUUCACAAAUCATT against Usp7,-0.182 (inactive)
15,CCUUGAGUGAAAGAAUUGATT against Tmprss11d,-0.609 (inactive)
16,GGUAUAUGGUGGGAACUUUTT against Bnipl,2.04 (active)
17,GGCCAUCACACACAGAAACTT against Pla2g2f,-0.505 (inactive)
18,GCCAGUACGAAGUGAUCUGTT against Ackr4,2.8 (active)
19,GGGUCUGAUCACUUAUAUUTT against Lysmd3,2.02 (active)
20,GCGAGAGAUCCCUCUGAAATT against Pigs,-0.284 (inactive)
21,GCAUUUCAGCAGAACAAUATT against Phldb1,0.5 (inactive)
22,GGGAGAGUUCCAUAAAUUGTT against Narf,-0.728 (inactive)

row,Sequence,z-score
1,GGUGGUUUGUGUUACAUUUTT against Ifnar2,2.38 (active)
2,GGCCUUGAAGCAGAAGUCUTT against Gfra1,-1.21 (inactive)
3,GUUAGAUGCCCUCAAGUUCTT against Trappc6a,-0.857 (inactive)
4,GCUGGAAUAUCAUUUCCCATT against Pdpk1,-1.01 (inactive)
5,CGAGCACCUAUUCAUCAUATT against Tdo2,0.889 (inactive)
6,CCCUUACUUAGUCUCCACUTT against Olig1,-0.025 (inactive)
7,CCAGUUUGGUAAUCAUGAATT against Cyb561d2,-0.244 (inactive)
8,GCUAGAGUCCAUAAACAAUTT against Olfr1148,-0.0654 (inactive)
9,GGCAAAUCCCGUUCACUGATT against Magel2,-1.08 (inactive)
10,GCAAAACUUCGGAUAGUCATT against Gak,0.382 (inactive)
11,GCGGGAACCAUUUUUGUGATT against Cdh11,-1.18 (inactive)
12,GGGAUGUUCUUCAAUCCUGTT against Hecw2,0.0154 (inactive)
13,GGAAAGAAACUAAGGAAAATT against Arhgap15,0.628 (inactive)
14,GGAAGAACUAGAGUCAUAUTT against Eps8l1,-0.0721 (inactive)
15,GGAAAAAAGGUCUGUAAAUTT against Ubl4b,0.223 (inactive)
16,CCAGUACAAAGCCACAAUATT against Rab7,5.54 (active)
17,GCUGGAGAUCUAAAAACAGTT against Mphosph10,1.54 (inactive)
18,GGUCAUCAAUGCCACAGCUTT against Lpo,-2.24 (active)
19,GCCCUCAGGUGGUUCUUAATT against Heatr3,0.443 (inactive)
20,GGAUUUGGAUUUGGAUUUUTT against Tsc22d3,0.387 (inactive)
21,CCCAUGUACCACUUUGUCATT against Olfr430,-2.05 (active)
22,GGCUGAGCUGAUCUUCUUATT against Wnt8a,-0.037 (inactive)

row,Sequence,z-score
1,CCGCACAGACCAUAGUAGATT against Pudp,0.261 (inactive)
2,CCAAUAAGGCAUAUGUUUUTT against Scarb2,-0.608 (inactive)
3,GGAAACUGAGCUUAAGAUUTT against Cald1,1.2 (inactive)
4,GCCAAUGAAAGAGACGUAGTT against Fam81a,-0.421 (inactive)
5,CCUUUUAGGGAAAUUUGCATT against Mcm9,0.651 (inactive)
6,GGGUUUGACUGUACAGUACTT against Adamts4,-1.29 (inactive)
7,CCCAUACUAAAAUUGUUGATT against Adam29,0.253 (inactive)
8,GGAAAAACUGCUAGAUCUATT against As3mt,1.49 (inactive)
9,GGCUCAUCCCAAUGCUAUATT against Sdc3,0.304 (inactive)
10,GGACUGAUUGUUUUAUGCUTT against Gdap10,-1.06 (inactive)
11,GCUACUAAACAGGGUGUGATT against Gpsm3,-2.42 (active)
12,CCUAUUUUAACCUUACGUGTT against Bdh1,-0.443 (inactive)
13,GGUGUAGGCUGUCCAAUAATT against Rtel1,0.74 (inactive)
14,GGGUUCUAGGUUGUUUAUGTT against C2cd4c,-1.74 (inactive)
15,GGACACUAUACAAAUUUCGTT against Fank1,-0.109 (inactive)
16,GGGUAUUUCCUGGUGGAUUTT against Mrps6,0.221 (inactive)
17,GGAUGAUAAAGACAAAGUATT against Ppm1g,-0.921 (inactive)
18,CCAGCUAUGAAUCAGAAUGTT against Bend6,2.6 (active)
19,GCAAUGAGUGCUAGUUUUUTT against Cdc42,2.6 (active)
20,GGACGGUCCUCUUAAAAGATT against Chat,-0.394 (inactive)
21,GCUUAGUGACCAUCUCCGUTT against Epop,0.236 (inactive)
22,CCAACAUCGAGCUAGCCACTT against Psma5,-2.28 (active)

row,Sequence,z-score
1,GGCAAAGAGAUUGACAUUGTT against Kif2c,-0.991 (inactive)
2,CCCGGAUGAUGGAGAUAUUTT against Mnd1,-1 (inactive)
3,GGGAACAAGGAACUCAAAGTT against Cadm1,1.69 (inactive)
4,GGAAGGUGGAGAAAAUCCGTT against Hhipl2,0.585 (inactive)
5,CGAUAUGUGUUUGUAAUGGTT against Atp6v1d,-0.853 (inactive)
6,GGCAAGAAGUGUGAUGAACTT against Kansl3,-2.81 (active)
7,GGAAAACAAGUGGAAAGGGTT against C130071C03Rik,1.54 (inactive)
8,GGAUCUCCUGCUUGAACUGTT against Adam33,2.79 (active)
9,GGAAGAAGCUGAGGAAAGCTT against Spata1,0.15 (inactive)
10,GGAAGUAUUGACGAGUGGGTT against Orai3,0.0813 (inactive)
11,GGAUGACUGAAUGAUGGGATT against Tcl1b5,-2.15 (active)
12,GGACAUUGUUGUCCAAACUTT against Sptb,-2.24 (active)
13,GCAAGACGGUGAUUGUAACTT against Pck2,-0.243 (inactive)
14,GGUGAUGAUGAUGGGCAACTT against Cdkn2a,2.02 (active)
15,GGAAUAAUUGGUGUUAAAGTT against Hnrnpk,0.346 (inactive)
16,GGCCAAACAACUGGUGAAGTT against Nelfe,-0.832 (inactive)
17,GGCUCACCUGAUACACUUUTT against Ramp2,0.707 (inactive)
18,GCCUCCAGAACUCACUGCATT against Hes3,-2.04 (active)
19,GGUGUUUGUUUCUAACUUCTT against Glcci1,-0.434 (inactive)
20,GGUUUAAGAAUGAAGUGGATT against Mtmr3,-1.18 (inactive)
21,GGUCCAGCAUUUGAAAUUATT against Moap1,0.291 (inactive)
22,GCCUCAUCCCUAUAGUCCUTT against Spaca9,-0.257 (inactive)

row,Sequence,z-score
1,CCAGGGUGGUCUUUUGAAGTT against Eif1,-1.66 (inactive)
2,GCUUUUGACACUUAUAUGATT against Ptk7,-0.299 (inactive)
3,GGACACUUUCCAAUGGUGATT against Npsr1,1.25 (inactive)
4,GGACCAAAGAUGCAUCAGUTT against Zfyve16,-0.788 (inactive)
5,GGGUAAAAGUAGCUGCCCUTT against Trp53inp2,-0.401 (inactive)
6,CCAAGUCGUAAUCUAGAAGTT against Scn7a,0.191 (inactive)
7,GCAGAGCAUGCCUUACUGUTT against Eif4ebp1,4.39 (active)
8,GGUCUUUAGCAGAGAAAAUTT against Zfp420,-0.201 (inactive)
9,CGGUAGAGUGCUUACGCAATT against Camk2g,0.869 (inactive)
10,GCUCCACACUACGUGUCAUTT against Olfr476,1.66 (inactive)
11,GCAUGUUCGUGGAAGUACUTT against Got1l1,0.0202 (inactive)
12,GGGAUGCUUUUGGCCCAAATT against Rita1,0.901 (inactive)
13,GGUUGCGUGUGGUUACUAUTT against Herc4,0.161 (inactive)
14,CCUAUGCAUCCCUGACUACTT against Tmem126b,5.07 (active)
15,GGUCUUCGACACCAUUAACTT against Wipi2,0.947 (inactive)
16,GGUUCAUCCAACUUUCAAGTT against Stac3,0.587 (inactive)
17,GCAACAAUUCUAACAGCUGTT against Lhfpl5,-0.138 (inactive)
18,GGAUUAUGAUUUGCCUGAUTT against 4932414N04Rik,1.05 (inactive)
19,GGAGACAGCAUUCAUUUAUTT against Wnt16,0.94 (inactive)
20,GGAGCAGUUGUGUUUAACATT against Psg17,0.596 (inactive)

# Reference: PubChem BioAssay AID1508600 (Functional Genomics Laboratory (NCATS/FGL), 2020)
